# Source: PubChem BioAssay (Tox21)
# Records with an inconclusive call do not appear. Where a call stands in place of a potency, no number is given. A number with no mark means an inactive call. Activity calls are given as the source filed them. The call rests on the fitted dose curve.
# Target: Thyrotropin receptor (Homo sapiens) (UniProt P16473)
# Experiment: qHTS assay to identify small molecule agonists of the thyroid stimulating hormone receptor (TSHR) signaling pathway (AID 1224843); further: nearly all actives have a fitted effect of over 45% in size
# Settings: TSHR-HEK293 cells, cAMP HTRF, agonist mode, 30 min; series mostly up to 92.4 µM; activation: at the top concentration
# Excerpt: National Center for Advancing Translational Sciences [NCATS]
# NIH Chemical Genomics Center [NCGC]
# U.S. Environmental Protection Agency [EPA]
# National Institutes of Environmental Health Sciences [NIEHS]
# National Toxicology Program [NTP]
# U.S. Food and Drug Administration [FDA]
# TSHR is the receptor for thyrotropin (thyroid stimulating hormone or TSH), a member of the glycoprotein hormone family. TSH is released by the anterior pituitary gland and is the main regulator of thyroid gland growth and development. Upon binding circulating thyrotropin, a G-protein signal cascade activates adenylyl cyclase and […] cAMP concentration is increased. cAMP is a key second messenger involved extensively in cellular signal transduction pathways associated with the majority of G-protein coupled receptors (GPCRs). The activation of these GPCRs by neurotransmitters, lipids, nucleotides, peptides and hormones results in the activation or the inhibition of plasma membrane-bound adenylate cyclase through heterotrimeric G-proteins. A cell-based TSHR assay was used to screen the Tox21 10K library for compounds that can modulate TSHR in agonist mode.
# Tox21 Assay Protocol Summary:
# TSHR-Hek293 cells were dispensed at 800 cells/4uL/well in 1536-well white plates using a Multidrop dispenser. […] The plates were incubated at room temperature for 30 min. 2.5 ul/well of cAMP-d2 and 2.5ul/well of anti-cAMP-cryptate was added respectively into the assay plates using a Flying Reagent Dispenser. After 1 hr incubation at room temperature, the fluorescence intensity in the plates was measured using an Envision plate reader. Each test compound was measured at 15 concentrations and in triplicates.
# Thyrotropin receptor (Homo sapiens), sequence (P16473 whole entry, looked up): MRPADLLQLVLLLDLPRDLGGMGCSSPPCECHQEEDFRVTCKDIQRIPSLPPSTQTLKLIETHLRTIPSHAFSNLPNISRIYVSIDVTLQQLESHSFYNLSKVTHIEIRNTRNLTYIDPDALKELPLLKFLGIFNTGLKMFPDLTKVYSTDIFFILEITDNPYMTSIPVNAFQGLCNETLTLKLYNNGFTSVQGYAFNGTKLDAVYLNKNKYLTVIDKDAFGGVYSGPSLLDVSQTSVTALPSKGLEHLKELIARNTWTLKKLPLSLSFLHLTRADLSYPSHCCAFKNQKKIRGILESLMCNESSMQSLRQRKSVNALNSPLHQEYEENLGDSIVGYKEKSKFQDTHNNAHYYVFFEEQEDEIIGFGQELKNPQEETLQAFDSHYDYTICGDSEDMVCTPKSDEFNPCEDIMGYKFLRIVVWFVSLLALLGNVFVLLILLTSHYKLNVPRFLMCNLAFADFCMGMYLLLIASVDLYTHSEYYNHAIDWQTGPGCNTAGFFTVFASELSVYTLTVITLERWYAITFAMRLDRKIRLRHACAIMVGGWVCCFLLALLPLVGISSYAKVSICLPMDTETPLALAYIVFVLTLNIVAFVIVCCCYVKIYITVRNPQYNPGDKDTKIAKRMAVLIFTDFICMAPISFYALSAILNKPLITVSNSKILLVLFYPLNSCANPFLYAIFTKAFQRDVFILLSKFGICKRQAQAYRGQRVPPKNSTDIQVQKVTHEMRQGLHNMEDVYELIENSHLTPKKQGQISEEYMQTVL
SMILES,Potency,activation
CC(C)OC(=O)Nc1cccc(Cl)c1,inactive,
O=NN1CCCCCCC1,inactive,
CCCCCCCCCCCC#N,inactive,
CC(Oc1ccc(Cl)cc1Cl)C(=O)O (stereo not given),inactive,
CN(C)CCO,,6.05%
COC(=O)NC(=S)Nc1ccccc1NC(=S)NC(=O)OC,inactive,
CC(=O)C=C(C)C,inactive,
COC(=O)c1ccccc1N,inactive,
COC(=O)c1ccccc1C(=O)OC,inactive,
CC(C)=C[C@@H]1[C@@H](C(=O)OCc2coc(Cc3ccccc3)c2)C1(C)C,,-10.6% [at 42.5 µM]
C#CCN(C)[C@H](C)Cc1ccccc1,inactive,
c1ccc2c(c1)oc1ccccc12,inactive,
CON(C)C(=O)Nc1ccc(Cl)c(Cl)c1,,10.3%
Cc1cccc([N+](=O)[O-])c1,inactive,
Cc1ccccc1O,inactive,
COC(=O)NS(=O)(=O)c1ccc(N)cc1,inactive,
COCCl,inactive,
CC1C=[C-]C=C1.[C-]#[O+].[C-]#[O+].[C-]#[O+].[Mn],,0.727% [at 42.5 µM]
CC(C)N1C(=O)c2ccccc2NS1(=O)=O,inactive,
OC(O)C(Cl)(Cl)Cl,inactive,

SMILES,Potency,activation
NCCc1ccc(O)cc1,inactive,
O=C1CCCN1,inactive,
CCCN(CCC)N=O,inactive,
CC(C)(Cl)Cl,inactive,
Cc1ccc([N+](=O)[O-])cc1C,inactive,
CCNc1nc(NC(C)(C)C)nc(SC)n1,inactive,
CCN(CC)CCO,inactive,
CCC[CH2][Sn]([Cl])([Cl])[Cl],inactive,
Cc1ccc(N)cc1Cl,inactive,
Cc1[nH]c(=O)n(C(C)(C)C)c(=O)c1Cl,inactive,
CC(C)OC(=O)Nc1ccccc1,inactive,
CCc1cccc(C)c1N(C(=O)CCl)C(C)COC (stereo not given),,28.3%
CN(C)[C@@H]1C(=O)C(C(N)=O)=C(O)[C@@]2(O)C(=O)C3=C(O)c4c(O)cccc4[C@@](C)(O)[C@H]3C[C@@H]12,inactive,
c1ccc(OP(Oc2ccccc2)Oc2ccccc2)cc1,inactive,
O=[N+]([O-])c1ccc([As](=O)(O)O)cc1,inactive,
ClCCBr,inactive,
CCCC1COC(Cn2cncn2)(c2ccc(Cl)cc2Cl)O1 (stereo not given),inactive,
CC(C)C1(C)N=C(c2nc3ccccc3cc2C(=O)O)NC1=O (stereo not given),inactive,
O=c1n(Cl)c(=O)n(Cl)c(=O)n1Cl,inactive,
NCC(O)c1ccc(O)cc1 (stereo not given),inactive,
